Screens as filed in PubChem BioAssay.
Compounds with a hit are over-represented: about 21% of the library has one in this group of screens.
HCV inhibitor = inhibitors of hepatitis C virus infection; Huh7.5.1 HCVcc-Cre infection, luciferase reporter, 44 h; Potency, µM (series often up to 41.8 µM), inactives show at the highest dose activity change, negative = inhibition, hits mostly inhibitors; hit rate 3.4% among 340,000; AID 651820; further: potency means the concentration at half of the fitted maximal effect; on the % scale 0 is the no-effect control and ±100 the full control effect
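Compounds are dispensed onto cells plated 4 h earlier at 1,000 per well, with HCVcc-Cre virus (about 0.5 moi) added next. Following 44 h of culture, luminescent signal is measured for 15 sec after 15 min with substrate at room temperature.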
Cycloheximide cs = affects cycloheximide protein synthesis inhibition readout, counter-screen. cell reporter, cycloheximide protein synthesis inhibition counterscreen. max response, %. hit rate 12% among 300,000; in the data active means max response mostly above about 13%, no sharp cut-off; inactive means mostly below about 14%; further: read at 38.3 µM for the half of the compounds with a filed dose; 0% is about no effect
Pf growth 48h = P. falciparum growth inhibition at 48 hours (one generation) | P. falciparum luciferase growth in erythrocytes, 48 h | AID 504832 | Potency, µM (doses to about 28.7 µM), for the others: at the top dose activity change, negative = inhibition, usual class: inhibitors | hit rate 5.9% among 310,000; further: potency means the concentration at half of the fitted maximal effect; on the % scale 0 is the no-effect control and ±100 the full control effect
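Compounds are pin-transferred into medium, infected erythrocytes (2% hematocrit, 0.1% parasitemia final) are added, and plates sit one parasite generation at 37 C in 5% CO2. Detection reagent is then added and luminescence measured.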
AMA1 RON2 block = inhibitors of Plasmodium falciparum AMA1-RON2 interaction | AlphaScreen AMA1-biotinylated RON2 peptide binding | Potency, µM (doses to about 58.2 µM), inactives show top-dose activity change, negative = inhibition, most hits filed as inhibitors | hit rate 0.2% among 360,000 | AID 720542;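 further: potency means the concentration at half of the fitted maximal effect; 0% = vehicle wells and -100% = peptide control; nearly all actives have a fitted effect of over 45% in size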
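AMA1 (3D7) with his tag at 25 nM final met compounds first, then biotinylated RON2 peptide at 25 nM; detection used donor plus acceptor beads, 10 µg/mL apiece, read by AlphaScreen after 30 min at room temperature.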
Shiga inhibitor = inhibitors of Shiga toxin in Vero cells. hit rate 9.2% among 290,000. AID 2315. inhibition, % at 38.7 µM. Vero cells, Shiga toxin protein synthesis inhibition reporter; in the data active means inhibition mostly above about 28%, no sharp cut-off; inactive means mostly below about 43%; further: 0% is about no effect
Pf growth 96h = P. falciparum growth inhibition at 96 hour, primary screen for plastid delayed-death inhibitors. Potency, µM (highest dose often 28.7 µM), for the others: at the top dose activity change, negative = inhibition, hits mostly inhibitors. P. falciparum luciferase reporter growth, 96 h. hit rate 6.9% among 320,000. AID 504834; further: potency means the concentration at half of the fitted maximal effect; on the % scale 0 is the no-effect control and ±100 the full control effect
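Erythrocytes infected with luciferase-expressing P. falciparum were dispensed at 2% hematocrit and 0.05% parasitemia (final), then incubated with compounds 96 hours at 37 C in 5% CO2. Luminescence after detection reagent addition reported growth.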
Numbers without * were called inactive; i = inactive; ? = inconclusive; nt = not tested or not shown; [ ] = another dose, or the depositor's remark. Unless noted, the call rests on the fitted dose curve; in most records, active means well fitted curve in the direction sought with a large enough effect; inconclusive means small, poorly fitted or top-dose-only effect, or another doubt; inactive means no such curve, though single readings can be large; an effect the other way counts as inactive or inconclusive.

SMILES	HCV inhibitor	Cycloheximide cs	Pf growth 48h	AMA1 RON2 block	Shiga inhibitor	Pf growth 96h
COc1ccc(C(CCNC(C)c2ccccc2)C(C)C)cc1 (configuration not stated)	?	1.4	9.28µM*	-3.3%	-3.9	9.28µM*
CN1CCN(c2ccc(C(F)(F)F)cc2NC(=O)Nc2ccccc2)CC1	?	4.5	nt	3.6%	-7.6	1.47µM*
CC(=O)Nc1cccc(-c2csc(C(C)(O)c3ccc(F)c(F)c3)n2)c1 (configuration not stated)	nt	nt	nt	0.0%	nt	nt
COc1cccc(-c2cc(C(=O)N3CCCCC3C)no2)c1 (configuration not stated)	-1.4%	28.0*	119.5%	2.2%	104.8*	?
CC(=O)OCC1=C[C@H]2[C@@H]3C(C)(C)[C@]3(OC(=O)Cc3ccccc3)C[C@@H](C)[C@]2(O)[C@@H]2C=C(C)C(=O)[C@@]2(O)C1	nt	21.2	nt	nt	3.4	nt
Cc1ccsc1CN(C)C(=O)CN1C(=O)NC2(CCCc3ccccc32)C1=O (configuration not stated)	5.8%	nt	?	-5.4%	nt	11.7µM*
Cn1c2c(c(=O)n(C)c1=O)C1(C(=O)Nc3ccccc31)C(C#N)=C(N)O2 (configuration not stated)	6.7%	-3.0	10.4µM*	11.8%	-5.1	8.28µM*
CCOc1ccc(CN2CCNC(=O)C2CC(=O)NCc2csc(C(C)C)n2)cc1 (configuration not stated)	7.6%	-0.9	?	45.1%	-3.4	1.7%
Cc1cccc(C)c1NC(=O)c1cc(S(=O)(=O)N2CCC3(CC2)OCCO3)ccc1F	nt	nt	nt	-1.7%	nt	nt
COc1cccc(NC(=O)COC(=O)CNC(=O)C2CCCCC2)c1	7.0%	nt	45.5%	-0.8%	nt	49.0%
CC(C)(C)C(=O)Nc1sc2c(c1C#N)CCN(Cc1ccccc1)C2	-10.7%	1.5	-12.4%	3.9%	18.4	17.0%
CCCN(C(=O)c1ccco1)c1nnc(-c2ccccc2C)s1	?	93.6*	0.0%	94.0%	131.7*	-8.1%
O=[N+]([O-])c1cccc(/C=N/NC2CCS(=O)(=O)C2)c1 (configuration not stated)	15.1%	2.9	17.8%	4.5%	23.3	19.6%
CC(C)N1CCc2c(sc(NC(=O)c3ccco3)c2C(N)=O)C1	-12.3%	20.7*	0.465µM*	30.9%	38.7	?
CN1C(=O)c2c(sc3c2CCCC3)NC1c1ccccc1O (configuration not stated)	-4.0%	18.9*	?	nt	48.7*	3.9%
CCCCSc1nnc2c(n1)OC(C(=O)c1ccccc1)Nc1ccccc1-2 (configuration not stated)	nt	15.0*	nt	nt	25.2	3.7%
COc1ccc(Cl)cc1S(=O)(=O)NC(C)C(=O)NCc1ccc2c(c1)OCO2 (configuration not stated)	18.3%	-3.8	6.8%	7.6%	-6.5	-2.4%
NCC1CCC(C(=O)O)CC1 (configuration not stated)	nt	nt	-9.6%[12.8 µM]	nt	nt	-20.3%[12.8 µM]
CCOc1ccc2nc(N3CCCC(C(=O)NCCCN4CCCCC4)C3)sc2c1 (configuration not stated)	?	19.7*	-10.5%	-2.7%	35.8*	-19.6%
CC(C)c1ccc(CNCCCSc2ncccn2)cc1	9.4%	1.0	5.2%	54.8%	-11.3	13.1µM*
CCN1CCc2c(sc(NC(=O)c3cc4ccccc4cc3OC)c2C(N)=O)C1	8.91µM*	-8.1	9.28µM*	15.5%	-23.1	?
COc1cc(OC)c2ccc(=O)oc2c1C(CC(=O)N1CCCC(C)C1)c1ccc2c(c1)OCO2 (configuration not stated)	-13.3%[8.37 µM]	-1.3	?	-15.1%	-9.2	?
CCc1nc(SCc2cc(=O)[nH]c3ccccc23)c2c(C)c(C)sc2n1	24.2%	nt	nt	-19.7%	nt	nt
Cc1ccc(NS(=O)(=O)c2ccc3c(c2)NC(=O)CCS3)c(Cl)c1	5.9%	-0.8	4.65µM*	-1.4%	-2.8	?
CCOC(=O)CN(C)C(=O)CCc1nnc(-c2ccc(-c3ccccc3)cc2)o1	-21.3%	13.0*	?	-2.4%	34.8	-13.4%
SMILES	HCV inhibitor	Cycloheximide cs	Pf growth 48h	AMA1 RON2 block	Shiga inhibitor	Pf growth 96h
NC(=O)C1CCN(C(=O)CC(c2ccccc2)c2ccccc2)CC1	5.3%	-0.9	13.5%	9.2%	-4.7	42.8%
COC(=O)/C=C/C(=O)Nc1cccnc1	?	-5.3	?	-0.1%	30.0	12.3%
CCOC(=O)c1ccc(NS(=O)(=O)c2ccc3c(c2)NC(=O)CCS3)cc1	3.6%	1.7	-16.4%	-3.9%	-2.2	?
CC(=O)Nc1ccc(S(=O)(=O)NCCC(=O)N2CCC(Cc3ccccc3)CC2)cc1	-7.0%	nt	?	-15.2%	nt	5.22µM*
Cn1c(NC(=O)c2ccco2)c(-c2ccccc2)c(=O)c2ccccc21	21.9%	4.4	-7.4%	5.1%	-14.9	-14.1%
COC(=O)c1ccccc1NC(=O)CN1CCC(C(=O)c2ccc3c(c2)OCCO3)CC1	?	-3.4	7.8%	-18.1%	-9.3	1.47µM*
CCOc1ccc(CNC(=O)C2CCN(S(=O)(=O)c3ccc4c(c3)CCCC(=O)N4)CC2)cc1	-20.4%	-4.9	9.28µM*	4.8%	-2.5	9.28µM*
O=C(O)c1ccccc1C(=O)Nc1ccc(Br)c(C(F)(F)F)c1	10.9%	-1.9	28.2%	-17.3%	23.1	40.5%
CCOC(=O)c1c(NC(=O)c2cccnc2)sc(C)c1C	10µM*	2.6	42.9%	-0.4%	-8.2	48.7%
COC(=O)c1ccsc1NC(=O)CCc1ccccc1	4.4%	48.3*	130.5%	-6.2%	65.0*	114.8%
Oc1ccccc1CNc1nccs1	14.7%	-1.8	nt	4.1%	17.7	-11.4%
Cc1ccc(S(=O)(=O)c2cc3ccccc3nc2N)cc1	-15.1%	9.8	?	5.2%	-6.6	9.28µM*
Cn1c(NC(=O)/C=C/c2ccc(Cl)c(Cl)c2)cc(=O)n(C)c1=O	10.4%	10.4	-12.7%	9.5%[11.6 µM]	2.1	-20.0%
COc1cc(SC)ccc1C(=O)Nc1ccc2c(c1)OCO2	?	37.4*	59.3%	-7.8%	71.5*	-0.6%
C[C@@H]1CN([C@@H](C)CO)C(=O)c2cc(-c3cccnc3)cnc2O[C@H]1CN(C)C(=O)c1cccc(F)c1	nt	nt	nt	1.2%	nt	nt
COC(=O)[C@@H]1C[C@H]2CC[C@H](O)C[C@H]2N1Cc1ccccc1OC(=O)c1cccs1	0.7%[8.37 µM]	-1.1	9.28µM*	5.1%	-6.2	?
NC(=O)C1CCN(C(=O)CSc2nc3ccccc3o2)CC1	2.2%	-1.5	24.8%	-5.2%	4.4	7.4%
COc1ccc(OC)c(Cc2nnc(CCC(=O)NC3C4CC5CC(C4)CC3C5)o2)c1 (configuration not stated)	4.9%	6.5	10.4µM*	13.7%	-15.6	0.2%
